ELG1 genotox: genotoxicity induction in ELG1-luciferase HEK293T cells | HEK293T ELG1-luciferase reporter, luminescence, 16 h | Potency, µM (doses to about 46 µM), inactives show at the highest dose activity change, positive = activation, hits mostly activators | hit rate 1.3% among 330,000 | AID 504466; note: % of control where 0% means no effect; nearly all actives have a fitted effect of over 60% in size
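After overnight (16 hr) compound treatment at 37 °C, ELG1-luciferase HEK293T cells were lysed with ONE-Glo; luminescence quantified 30 min later at room temperature.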
Rab9 promoter act: Rab9 promoter activation | hit rate 2.8% among 320,000 | Potency, µM (highest dose often 9.22 µM), for inactives: top-dose activation, negative = inhibition, usual class: activators | Huh7 Rab9 promoter-luciferase reporter, luminescence, 24 h; note: % of control where 0% means no effect; nearly all actives have a fitted effect of over 60% in size
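Luciferase signal after 10 min detection reagent at ambient indicates Rab9 promoter upregulation; stably transfected Huh7 cells were treated 24 h with compound in DMSO at 37 °C, 5% CO2.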
NPC1 prom act: activates the NPC1 promoter. Huh7 NPC1 promoter luciferase reporter, 24 h. Potency, µM (titrated, usually from 9.22 µM), without a hit: top-dose activation, hits mostly activators. hit rate 2.4% among 320,000; note: % of control where 0% means no effect; nearly all actives have a fitted effect of over 60% in size
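Luminescence read-out of NPC1 promoter-driven luciferase in stably transfected Huh7 cells; compounds delivered in DMSO and left 24 h at 37C, 5% CO2, qHTS titration format.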
FLuc modulator: firefly luciferase modulation, counter-screen for miR-21 project | purified FLuc, Km substrates, luminescence inhibition | AID 588342 | P08659 | Potency, µM (titrated, usually from 57.5 µM), inactives show at the highest dose activity change, negative = inhibition, usual class: inhibitors | hit rate 6.9% among 360,000;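 note: plate controls were vehicle for no effect and reference inhibitor for full effect; nearly all actives have a fitted effect of over 55% in size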
Target sequence (P08659 whole entry, looked up): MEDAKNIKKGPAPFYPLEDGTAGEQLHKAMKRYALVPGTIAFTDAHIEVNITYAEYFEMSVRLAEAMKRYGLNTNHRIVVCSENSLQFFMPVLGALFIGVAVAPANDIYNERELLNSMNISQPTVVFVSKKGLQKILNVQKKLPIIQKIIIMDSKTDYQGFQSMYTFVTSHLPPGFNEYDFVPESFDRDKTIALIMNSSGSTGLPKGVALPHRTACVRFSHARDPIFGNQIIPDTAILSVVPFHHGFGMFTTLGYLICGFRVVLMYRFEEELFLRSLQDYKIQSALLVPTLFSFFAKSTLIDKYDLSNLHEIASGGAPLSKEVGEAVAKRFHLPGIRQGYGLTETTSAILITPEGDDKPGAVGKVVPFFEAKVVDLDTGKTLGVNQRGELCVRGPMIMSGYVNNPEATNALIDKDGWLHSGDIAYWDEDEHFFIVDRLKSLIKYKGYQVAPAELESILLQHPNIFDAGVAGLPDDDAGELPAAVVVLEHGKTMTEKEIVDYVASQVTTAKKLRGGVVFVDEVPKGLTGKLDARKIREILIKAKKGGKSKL
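Biochemical qHTS of compounds, final roughly 60 µM downward over six points, against 10 nM purified firefly luciferase using Km concentrations of substrates (10 uM D-luciferin, 10 uM ATP) in Tris acetate pH 7.5 buffer; luminescence output.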
ELG1 DNA repair: ELG1-dependent DNA repair inhibition; HEK293T ELG1-luciferase reporter, luminescence, 16 h; DNA damage induced by 5-fluorouridine; Potency, µM (titrated, usually from 46.1 µM), for the others: at the top dose activity change, negative = inhibition, hits mostly inhibitors; hit rate 2.3% among 330,000; AID 504467; note: % is set by controls: 0 for no effect and ±100 for the full control effect; nearly all actives have a fitted effect of over 55% in size
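Reporter activity after DNA damage by 5-fluorouridine is monitored. Compound-treated cells incubate 16 hr at 37 °C, then ONE-Glo is added for 30 min before luminescence reading.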
SMN2 splice enh: SMN2 splice variant enhancement; Potency, µM (top dose mostly 46.1 µM), for inactives: at the highest dose activity change, positive = activation, hits mostly activators; HEK293 SMN2-luciferase splicing reporter, luminescence, 30-36 h; hit rate 2.8% among 210,000; note: % of control where 0% means no effect; nearly all actives have a fitted effect of over 55% in size
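qHTS luciferase splicing reporter: luminescence rises when SMN2 exon 7 is included in transfected HEK293 cells. Compound exposure lasted 30-36 h at 37C, with 4.5 mM final sodium butyrate as control, followed by a ONE-Glo read.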
Starred values were filed as active, the others as inactive; ? = inconclusive; nt = not tested or not shown; [ ] = dose if it differs, or a comment. The list is not random: actives were taken first. Their share in the collection is about 9.3%. Calls come from the whole dose curve; as a rule, active = well fitted curve in the direction sought with a large enough effect; inconclusive = small, poorly fitted or top-dose-only effect, or another doubt; inactive = no such curve, though single readings can be large; an effect the other way counts as inactive or inconclusive. Potency is the fitted concentration of half-maximal effect.

SMILES	ELG1 genotox	Rab9 promoter act	NPC1 prom act	FLuc modulator	ELG1 DNA repair	SMN2 splice enh
CCOC(=O)C(=CNc1ccc(N2CCOCC2)cc1)C(=O)OCC	-8%	1%	-3%	-11%	-15%	nt
N=C1/C(=C\c2ccc(OC(=O)c3ccco3)cc2)C(=O)N=C2SC=NN12	-2%	1%	-2%	15µM*	-9%	?
CCOC(=O)c1c(NC(=O)COC(=O)c2cccnc2OCC)sc(C(=O)N(CC)CC)c1C	-6%	nt	nt	nt	7.3µM*	nt
Cc1nnc(NC(=O)CSc2nnc(-c3ccccc3)n2C)s1	1%	-12%	0%	-6%	4%	2%
Brc1ccccc1-c1nnc(SCc2nc3ccccc3s2)o1	?	?	22%	7.6µM*	?	14µM*
CCCCc1ccc(Nc2cc(C)nc(-n3nc(C)cc3C)n2)cc1	nt	nt	nt	-16%	nt	nt
CCn1c2ccccc2c2nnc(SCCCn3c(=O)[nH]c4ccccc43)nc21	-30%	-3%	4%	-7%	23µM*	nt
C/C(=N\NC(=O)c1nn(C)cc1Br)c1cccc(NC(=O)C(C)(C)C)c1	4%	-8%	-4%	?	-4%	-7%
O=C(Nc1scc(-c2ccc(F)cc2)c1C(=O)O)c1ccco1	?	24%	26%	17µM*	?	?
Cc1ccc(C)c(OCc2cc(C(=O)N3CC[C@H](O)C3)no2)c1	?	2.5µM*	30%	12µM*	?	nt
COc1ccc(-c2nsc3c(N4CCCC4)ncnc23)cc1	nt	0.11µM*	4µM*	0.13µM*	?	?
NC(=S)N/N=C/c1coc2ccc(Cl)cc2c1=O	-9%	-5%	-1%	1%	-17%	-16%
COC(=O)CSc1cc(C(=O)c2nccn2C)c2ccccc2n1	2%	0%	-3%	8%	-2%	6%
O=C(NC1CCN(C(=S)Nc2ccc(F)cc2)CC1)C1CCCCC1	-1%	1%	-1%	2%	10%	nt
CC1CCc2sc(C(=O)NCC3CCCO3)cc2C1 (configuration not stated)	?	4µM*	2.8µM*	11µM*	?	nt
COc1ccc(-n2nc3c(N4CCC(C(=O)NCc5cccc(C)c5)CC4)nnc(C)c3c2C)cc1	?	0%	-6%	3%	18µM*	nt
COC(=O)COc1cccc(NC(=O)c2cc(OC)cc(OC)c2)c1	1%	-4%	-3%	?	3%	-22%
C=CCc1ccc(OCCn2cccc2C=O)c(OC)c1	15%	?	?	17µM*	?	-9%
COc1ccc(-c2cc(CCC(=O)N3CCN(c4cc(C)ccc4C)CC3)[nH]n2)cc1	-3%	nt	nt	nt	?	nt
Cc1nnc(NC(=O)C23CC4CC(CC(C4)C2)C3)s1	-1%	-3%[1.84 µM]	-2%	-15%	-5%	nt
Cn1ncc2c(N3CCN(c4ccc(F)cc4)CC3)ncnc21	nt	nt	nt	1%	nt	nt
Cc1snc2sc(C(=O)c3ccc(Br)cc3)c(N)c12	12µM*	4µM*	2.8µM*	-25%	?	?
CCOc1ccc(N=NC2C(=O)N(C(N)=S)N=C2C)cc1 (configuration not stated)	18µM*	4µM*	2.8µM*	3.8µM*	?	nt
COc1cccc(C(=O)Cn2c(NCCO)nc3ccccc32)c1	0%	1%	-2%	-2%	14%	4%
COc1ccc(OCc2cccc(C(=O)NN)c2)cc1	?	0.089µM*	0.089µM*	6µM*	?	3.2µM*
SMILES	ELG1 genotox	Rab9 promoter act	NPC1 prom act	FLuc modulator	ELG1 DNA repair	SMN2 splice enh
C=CCNC(=O)C1CC(=O)N(c2ccc(OCC(=O)Nc3c(C)cccc3C)cc2)C1 (configuration not stated)	0%	1%	2%	1%	12%	nt
O=C(CCc1nnc(CCCc2ccccc2)o1)NCCN1CCOC1=O	-1%	0%	-2%	3%	-3%	11%
O=C(CSc1nc2ccccc2c(=O)n1NC(=O)Cc1ccccc1)NCCc1ccccc1	0%	?	-3%	2%	-1%	16%
COc1cc(C(=S)N2CCOCC2)cc(Br)c1OS(=O)(=O)c1ccccc1	-6%	2%	-5%	-5%	16µM*	nt
COc1ccc(CNC(=S)N/N=C(/C)c2ccccc2)cc1	18µM*	?	?	7.6µM*	?	nt
COc1ccc(OC)c(CNC(=O)CCSCc2ccc(F)cc2Cl)c1	-4%	-3%	8%	-2%	?	nt
CCC(C)c1ccc(-c2cc(C(=O)OCC(=O)Nc3cc(C)on3)c3ccccc3n2)cc1 (configuration not stated)	1.8µM*	1.6µM*	?	2.7µM*	?	22µM*
O=c1c2c3c(sc2nnn1Cc1ccc(Br)cc1)CCCC3	nt	nt	nt	0%	nt	14%
N#Cc1nc(-c2ccc(Cl)cc2)oc1NCCc1ccccn1	8.2µM*	?	?	-10%	?	22%
CCN(CC)S(=O)(=O)c1cccc(C(=O)N/N=C(\C)c2cccs2)c1	?	3.2µM*	3.5µM*	11µM*	?	11µM*
NC1=C(c2ccccc2)C(=O)NC1=O	0%	7%	0%	-1%	8%	nt
CCCNC(=O)c1noc2c1CCc1cc(OC)ccc1-2	?	2µM*	1.4µM*	4.3µM*	?	11µM*
CCN(CC)CCCNC(=S)Nc1ccc(Br)cc1	23µM*	?	?	11µM*	?	nt
CS(=O)(=O)N(CC(=O)NCc1cccnc1)C1CCCCC1	-1%	4%	-3%	-1%	6%	nt
Cc1cccc(-n2c(C)cc(/C=C3/C(=N)N4C(c5ccccc5)=CSC4=NC3=O)c2C)c1	-3%	0%	0%	-13%	0%	-21%
C/C=C(\C)c1nnc(NC(=O)c2ccco2)s1	16µM*	?	?	15µM*	?	13µM*
CCc1nnc(NC(=O)c2ccc(S(=O)(=O)N(CC(C)C)CC(C)C)cc2)o1	-7%	-5%	-6%	0%	?	-56%
COc1ccc(-c2cn[nH]c2-c2ccc(OC)cc2O)cc1	-22%	-1%	-2%	-2%	10µM*	nt
Cc1cc(C)c2oc(-c3ccc(Cl)c(NC(=O)c4ccc(C#N)cc4F)c3)nc2c1	9%	-16%	-4%	17µM*	?	?
CC(C)(C)NS(=O)(=O)c1cccc(S(=O)(=O)c2cccc(S(=O)(=O)NC(C)(C)C)c2)c1	?	1.6µM*	2.5µM*	5.4µM*	?	14µM*
COc1ccc(-n2nc(C(=O)NCC(=O)NC3CCCCCC3)c3ccccc3c2=O)cc1OC	-10%	8%	-3%	?	18µM*	nt
Cc1ccc(C(=O)NCCCNC(=O)c2ccco2)cc1C	26%	11%	0%	-4%	11%	nt

Source: PubChem BioAssay (National Center for Advancing Translational Sciences (NCATS))
